Compounds with a hit are over-represented: about 3.5% of the library has one in this group of screens.
MITF inh = MITF inhibitors, primary screen, biochemical, AlphaScreen, human; Microphthalmia-associated transcription factor (Homo sapiens), O75030; AlphaScreen MITF homodimerization, bead proximity signal; inhibition, % at 2.6 µM; 650,000 compounds, 0.91% hits; in the data active = inhibition above about 50%;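 also: 0% = vehicle wells with protein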
TEAD-YAP inh = TEAD-YAP interaction inhibition, primary screen, TEAD-YAP interaction inhibitor project, luminescence, HEK-TIYL cells; inhibition, % at 9.12 µM; 640,000 compounds, 1.4% hits; TEAD-Gal4/YAP UAS-luciferase luminescence; in the data active = inhibition above about 32%;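 also: 0% = median of test compound wells and 100% = reference inhibitor wells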
GPR151 activ = activators of human GPR151, primary screen, cell-based, PathHunter beta-arrestin, luminescence; G-protein coupled receptor 151 (Homo sapiens), Q8TDV0; PathHunter beta-arrestin GPR151 cells; activation, % at 11.2 µM; 650,000 compounds, 1% hits; in the data active = activation above about 4.9%;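 also: 0% = median of compound wells and 100% = cells with positive control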
FBW7 act = FBW7 E3 ligase activators, primary screen, biochemical, AlphaScreen, human; F-box/WD repeat-containing protein 7 (Homo sapiens), Q969H0; AlphaScreen FBW7–phospho-cyclin E peptide binding, activator screen; normalized activity (activation), % at 26.1 µM; 650,000 compounds, 0.13% hits; AID 1259310, 2017; in the data active = normalized activity above about 1.9%;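 also: purified mutant Fbw7 with reduced substrate affinity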
GPR151 confirm = GPR151 activators, triplicate retest, confirmation, cell-based, PathHunter beta-arrestin, luminescence | shares compounds with GPR151 activ | GPR151 PathHunter beta-arrestin cells, 90 min; % of EA-reagent control over plate median | activation, % at 11.2 µM | 6,700 tested, under 10 active | AID 1508609, 2020;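 active = mean percent activation across replicates above the confirmation screen cutoff of 4.91%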
GPR119 ag = GPR119 activators in beta-arrestin cells, counter-screen for GPR151 activator project, cell-based, PathHunter beta-arrestin, luminescence, triplicate; shares compounds with GPR151 activ; 90 min; 0 = compound-well median, 100 = enzyme-acceptor control; activation, % at 11.2 µM; 6,700 compounds, 0.3% hits;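 active = mean percent activation in the counterscreen above 29.09%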;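 also: counterscreen on off-target GPR119 to flag nonselective hits from the GPR151 activator screen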
Target sequence (Q8TDV5 whole entry, looked up): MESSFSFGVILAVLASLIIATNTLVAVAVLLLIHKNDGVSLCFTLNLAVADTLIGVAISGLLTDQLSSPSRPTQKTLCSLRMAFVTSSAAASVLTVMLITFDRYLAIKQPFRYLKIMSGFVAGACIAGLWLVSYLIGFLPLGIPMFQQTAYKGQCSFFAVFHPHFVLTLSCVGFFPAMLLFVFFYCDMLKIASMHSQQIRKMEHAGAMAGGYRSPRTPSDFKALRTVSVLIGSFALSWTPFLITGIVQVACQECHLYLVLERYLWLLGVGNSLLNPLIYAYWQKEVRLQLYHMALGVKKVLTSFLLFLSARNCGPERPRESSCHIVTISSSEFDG
Starred values were filed as active, the others as inactive.

COc1cccc(-c2ccc(=O)n(CC(=O)Nc3ccc(Cl)c(C(F)(F)F)c3)n2)c1 was read as MITF inh -7, TEAD-YAP inh -2, GPR151 activ 18*, FBW7 act 0, GPR151 confirm 1 and GPR119 ag -1.
COc1ccccc1OCC(=O)N/N=C/c1ccc([N+](=O)[O-])cc1 was read as MITF inh -24, TEAD-YAP inh 0, GPR151 activ 2 and FBW7 act 0.
For CC(C)CN1CC[C@H]2[C@H](CCCN2Cc2ccco2)C1 the results were MITF inh 8, TEAD-YAP inh -4, GPR151 activ -1 and FBW7 act 0.
Screening COC(=O)C1=C(C)Nc2[nH]c(=O)[nH]c(=O)c2C1c1cccs1 (stereo unspecified) returned MITF inh 0, TEAD-YAP inh 2, GPR151 activ 0 and FBW7 act 0.
Screening c1cncc(CNc2nc(Nc3ccc(N4CCOCC4)cc3)nc3c2ncn3C2CCCCC2)c1 returned MITF inh 14, TEAD-YAP inh -3, GPR151 activ -1 and FBW7 act 0.
`COc1cccc(-c2ccc(=O)n(CC(=O)Nc3ccc(C(=O)N4CCCC4)cc3)n2)c1` gave MITF inh 0, TEAD-YAP inh -10, GPR151 activ 1 and FBW7 act 0.
`Cc1ccc(OCC(=O)N/N=C/c2ccc(I)o2)c(C)c1` gave MITF inh -7, TEAD-YAP inh 3, GPR151 activ 3 and FBW7 act 0.
CC(C)n1c(N2CCN(Cc3ccc4c(c3)OCO4)CC2)nc2c(NCc3cccnc3)ncnc21 was read as MITF inh -6, TEAD-YAP inh -9, GPR151 activ 2 and FBW7 act 0.
Screening CN(Cc1ccccc1)Cc1cccnc1 returned MITF inh 40, TEAD-YAP inh 12, GPR151 activ 3 and FBW7 act 0.
For CC1CC(C)(C)N(C(=O)CCl)c2ccccc21 (stereo unspecified) the results were MITF inh -12, TEAD-YAP inh 6, GPR151 activ 0 and FBW7 act 0.
`Oc1ccc(CNc2cccc(Br)c2)c2cccnc12` gave MITF inh 27, TEAD-YAP inh 1, GPR151 activ -1 and FBW7 act -1.
`Cc1cc2n(n1)C(c1cccc(O)c1)Nc1ccccc1-2` (stereo unspecified) gave MITF inh 11, TEAD-YAP inh 7, GPR151 activ 7.9*, FBW7 act 0, GPR151 confirm 0 and GPR119 ag 3.
For Cc1ccc(N(CC(=O)Nc2cccc(Cl)c2C)S(C)(=O)=O)cc1C the results were MITF inh -18, TEAD-YAP inh 2, GPR151 activ 5.3*, FBW7 act 0, GPR151 confirm 0 and GPR119 ag 6.
For COc1ccc2c(c1)CC(C(=O)Nc1ccc(-c3nn[nH]n3)cc1)CO2 (stereo unspecified) the results were MITF inh 12, TEAD-YAP inh 8, GPR151 activ 2 and FBW7 act 0.
Screening c1ccc2[nH]c(CNc3cc(-c4ccc(N5CCOCC5)nc4)ncn3)nc2c1 returned MITF inh -4, TEAD-YAP inh -35, GPR151 activ -1 and FBW7 act 0.
`O=c1cc(-c2ccccc2[N+](=O)[O-])nc(-c2ccco2)o1` gave MITF inh -4, TEAD-YAP inh -1, GPR151 activ 7.3*, FBW7 act 0, GPR151 confirm 0 and GPR119 ag -2.
Screening CC(C)n1cnc2c(NC3CCN(Cc4ccccc4)CC3)nc(Nc3ccccn3)nc21 returned MITF inh 13, TEAD-YAP inh 30, GPR151 activ 0 and FBW7 act 0.
Cc1ccc(/C(O)=C2/C(=O)C(=O)N(CCC(=O)O)C2c2ccc3c(c2)OCO3)cc1 (stereo unspecified) was read as MITF inh -2, TEAD-YAP inh 7, GPR151 activ 1 and FBW7 act 0.
CC(=O)NC1(c2ccccc2)CCN(CC(=O)NC2CCCC2)CC1 was read as MITF inh -1, TEAD-YAP inh 0, GPR151 activ 1 and FBW7 act 0.
CCOc1ccc(NC(=O)CSc2cn(Cc3cccc(F)c3)c3ccccc23)cc1 was read as MITF inh 11, TEAD-YAP inh -5, GPR151 activ 18*, FBW7 act 0, GPR151 confirm 0 and GPR119 ag 4.
For COc1ccc(Cn2nccc2N)cc1OC the results were MITF inh 2, TEAD-YAP inh -2, GPR151 activ 14*, FBW7 act 0, GPR151 confirm 2 and GPR119 ag 7.
For C=CCn1c(SCC(=O)Nc2sccc2C(N)=O)nnc1-c1ccccc1 the results were MITF inh 5, TEAD-YAP inh 26, GPR151 activ -1 and FBW7 act 0.
COc1cc(C(=O)/C=C/Nc2cccc(F)c2)cc(OC)c1OC was read as MITF inh -2, TEAD-YAP inh 28, GPR151 activ 2 and FBW7 act 0.
`C=CCSc1nnc2c(n1)OC(/C=C/c1ccc([N+](=O)[O-])o1)Nc1ccc(Br)cc1-2` (stereo unspecified) gave MITF inh 32, TEAD-YAP inh 27, GPR151 activ 9.1*, FBW7 act 0, GPR151 confirm 2 and GPR119 ag 9.
Cc1cc(NC(=O)c2ccc3c(c2)C(=O)N(CC2CCCO2)C3=O)no1 (stereo unspecified) was read as MITF inh 1, TEAD-YAP inh -3, GPR151 activ 0 and FBW7 act 0.
For O=C(Nc1cc(C(F)(F)F)ccc1N1CCOCC1)c1cc([N+](=O)[O-])ccc1Cl the results were MITF inh 8, TEAD-YAP inh 81*, GPR151 activ 5.6*, FBW7 act 0, GPR151 confirm 0 and GPR119 ag -7.
`O=C(NCCC1CCCCN1S(=O)(=O)c1ccccc1)Nc1ccc(Cl)cc1` (stereo unspecified) gave MITF inh 8, TEAD-YAP inh 6, GPR151 activ 8.1*, FBW7 act 0, GPR151 confirm -1 and GPR119 ag -11.
`Fc1ccc(N2CCN(Cc3cccnc3)CC2)cc1` gave MITF inh 37, TEAD-YAP inh 11, GPR151 activ 1 and FBW7 act 0.
COc1ccc2cc(C(=O)Nc3cccc(C(F)(F)F)c3)c(=Nc3ccc(C(=O)O)cc3)oc2c1 was read as MITF inh -4, TEAD-YAP inh 10, GPR151 activ 0 and FBW7 act 0.

Assay outcomes deposited in PubChem by The Scripps Research Institute Molecular Screening Center.
